# “And” between values parts separate entries of the source, which are not always exact repeats. Identical values can stand only once. Out of some 25,000 compounds screened, about 970 (3.9%) were called active. Inconclusive results (about 8%) are left out. How the calls were made is not given here. What follows is part of a selection rich in actives, with near analogues and random picks from the rest.
# How the values were obtained:
# Assay in all cases: Primary Screen for Target Class Profiling of Small Molecule Inhibitors of Methyltransferases
# [1] = target: Catechol O-methyltransferase (Homo sapiens) (UniProt P21964); conditions: purified enzyme, MTase-Glo SAH luminescence; activity change, negative = inhibition: at 40 µM, stronger effect = lower value; outcome: 40 uM
# Catechol O-methyltransferase (Homo sapiens), sequence (P21964 whole entry, looked up): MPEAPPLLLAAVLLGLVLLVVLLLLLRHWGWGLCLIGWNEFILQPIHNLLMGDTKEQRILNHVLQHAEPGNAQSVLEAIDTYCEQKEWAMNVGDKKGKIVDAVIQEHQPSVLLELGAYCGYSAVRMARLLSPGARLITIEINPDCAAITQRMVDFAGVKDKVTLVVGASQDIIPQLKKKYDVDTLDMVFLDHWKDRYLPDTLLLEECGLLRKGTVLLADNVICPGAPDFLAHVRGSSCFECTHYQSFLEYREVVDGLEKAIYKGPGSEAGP
# From the text: (§1) PI: Matthew D. Hall Ph.D. and Quinlin M. Hanson Ph.D.
# (§2) National Center for Advancing Translational Sciences (NCATS)
# (§3) National Institute of Health (NIH), Rockville, MD
# (§4) Target class profiling (TCP) is a chemical biology approach amenable to investigating understudied biological targets. TCP is achieved by developing a generalizable assay platform and applying it to screen a curated set of compound libraries against representative members of a target class. Small molecule methyltransferases (SMMTase) are a subclass of methyltransferase that act on metabolites to modulate signaling pathways, metabolize xenobiotics, or balance the available methyl pool. We screened four curated libraries totaling 27,574 unique compounds against the SMMTases nicotinamide N-methyltransferase (NNMT), phenylethanolamine N-methyltransferase (PNMT), histamine N-methyltransferase (HNMT), glycine N-methyltransferase (GNMT), catechol O-methyltransferase (COMT), and guanidinoacetate N-methyltransferase (GAMT). The data generated by this TCP can be leveraged for informed tool molecule development. For example, in the associated publication we identified a chemotype of HNMT-selective inhibitors. Additionally, we identified a putative SMMTase-selective inhibitor with potential as a tool molecule for studying broader methyltransferase biology.
# (§5) High-through put screening assays were developed at the National Center for Advancing Translational Science (NCATS) for the enzymes NNMT, PNMT, HNMT, GNMT, COMT, and GAMT. Enzymatic activity was measured as a function of SAM cofactor conversion using the MTase Glo kit (Promega) for all enzymes. All assays were performed in 1536-well format with substrates and SAM concentrations at KM values. Enzyme concentration and assay timing were optimized for 10-20% SAM conversion. Initial screening of 27,574 compounds was done as single-point assays using the highest compound concentration (40 uM). […] These compounds were replated in 11-point dose response and assayed against NNMT, PNMT, HNMT, GNMT, COMT, GAMT, and a counter-assay. The IC50 and efficacy (maximal response) values were determined for each dose-response curve. These values are also accounted for in the area under the curve (AUC) values.
# (§6) PROTOCOL TABLE (as described by Inglese J, Shamu CE and Guy RK. 2007)
# (§7) SEQUENCE No. (e.g., 1, 2, 3, etc.); […] (e.g., Cells, Incubation, Reagent, etc.); VALUE; DESCRIPTION.
# (§8) 1; Reagent; 2 uL; SMMTase Enzyme (2x) in reaction buffer, columns 1- 48.
# (§9) 2; Reagent; 1 uL; SAM (4x) in reaction buffer, columns 1-48.
# (§10) 3; Controls; 23 nL; DMSO in column 4; sinefungin in DMSO (0 uM - 40 uM) in 7-point 1:2 dilution series (n = 2) in column 2.
# (§11) 4; Compounds; 23 nL; Columns 5-48.
# (§12) 5; Reagent; 1 uL; Substrate (4x) in reaction buffer, columns 2-48.
# (§13) 6; Time; 20-30 min; Incubation.
# (§14) 7; Reagent; 1 uL; MTase-Glo reagent (5X), columns 1-48.
# (§15) 8; Time; 30 min; Incubation.
# (§16) 9; Reagent; 5 uL; MTase-Glo Detection reagent, columns 1-48.
# (§17) 10; Time; 30 min; Incubation, luminescence evolution.
# (§18) 11; Detection; Luminescence; ViewLux uHTS Microplate Imager (PerkinElmer).
# (§19) NOTES (numbers refer to Sequence numbers above)
# (§20) 1, 2, 5. White Medium Binding Greiner 1536-well plates (Cat #789175-F, Greiner Bio-One, Monroe, NC); Reaction buffer: 50 mM Tris, pH 8.0, 3 mM MgCl2, 1 mM EDTA, 50 mM NaCl, 1 mM DTT, and 0.1 mg/mL BSA. Evaporation was prevented by covering assay plates with metal lids containing holes to allow gas diffusion.
# (§21) 1. Six SMMTase were profiled: HNMT, GNMT, PNMT, COMT, NNMT, GAMT
# (§22) 5. The corresponding substrate was used for each enzyme: HNMT - 5.3 uM Histamine; GNMT - >500 uM Glycine; PNMT - 16.2 uM Norephinephrine; COMT - 13.7 uM Norephinephrine; NNMT - 3.8 uM Nicotinamide; GAMT - 2.5 uM Guanidinoacetate.6, 8, 10. Room temperature
# (§23) 6. Final reaction conditions: 10 nM COMT, 5 uM SAM, 15 uM norepinephrine, 50 mM Tris, pH 8.0, 3 mM MgCl2, 1 mM EDTA, 50 mM NaCl, 1 mM DTT, and 0.1 mg/mL BSA; refer to tables 2 and S1 for specific timing.
# 8. […]
# [2] = target: Glycine N-methyltransferase (Homo sapiens) (UniProt Q14749); conditions: purified enzyme, MTase-Glo SAH luminescence; measured here: GNMT inhibition; at 40 µM; stronger effect = lower value
# Glycine N-methyltransferase (Homo sapiens), sequence (Q14749 whole entry, looked up): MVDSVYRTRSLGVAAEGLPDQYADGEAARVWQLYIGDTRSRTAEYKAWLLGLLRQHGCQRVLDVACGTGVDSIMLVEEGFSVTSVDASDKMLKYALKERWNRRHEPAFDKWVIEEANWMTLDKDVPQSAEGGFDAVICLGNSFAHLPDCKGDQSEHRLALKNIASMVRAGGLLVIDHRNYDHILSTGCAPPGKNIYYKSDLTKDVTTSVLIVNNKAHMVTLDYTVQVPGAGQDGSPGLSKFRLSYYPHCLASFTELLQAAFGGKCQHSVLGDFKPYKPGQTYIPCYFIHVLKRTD
# From the text: as §1, §2, §3, §4, §5, §6, §7, §8, §9, §10, §11, §12, §13, §14, §15, §16, §17, §18, §19, §20, §21, §22, §23
# 8. […]
# [3] = target: Guanidinoacetate N-methyltransferase (Homo sapiens) (UniProt Q14353); conditions: purified enzyme, MTase-Glo SAH luminescence; measured here: GAMT inhibition; at 40 µM; stronger effect = lower value
# From the text: as §1, §2, §3, §4, §5, §6, §7, §8, §9, §10, §11, §12, §13, §14, §15, §16, §17, §18, §19, §20, §21, §22, §23
# 8. […]
# [4] = target: Histamine N-methyltransferase (Homo sapiens) (UniProt P50135); conditions: purified enzyme, MTase-Glo SAH luminescence; measured here: HNMT inhibition; at 40 µM; stronger effect = lower value
# Histamine N-methyltransferase (Homo sapiens), sequence (P50135 whole entry, looked up): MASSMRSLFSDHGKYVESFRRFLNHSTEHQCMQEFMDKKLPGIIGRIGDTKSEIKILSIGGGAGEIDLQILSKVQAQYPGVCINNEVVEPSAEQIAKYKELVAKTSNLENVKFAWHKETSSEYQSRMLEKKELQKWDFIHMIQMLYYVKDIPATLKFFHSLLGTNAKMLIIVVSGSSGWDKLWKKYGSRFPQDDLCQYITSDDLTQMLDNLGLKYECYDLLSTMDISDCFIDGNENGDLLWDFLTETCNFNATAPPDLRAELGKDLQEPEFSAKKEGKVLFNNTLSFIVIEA
# From the text: as §1, §2, §3, §4, §5, §6, §7, §8, §9, §10, §11, §12, §13, §14, §15, §16, §17, §18, §19, §20, §21, §22, §23
# 8. […]
# [5] = target: Nicotinamide N-methyltransferase (Homo sapiens) (UniProt P40261); conditions: purified enzyme, MTase-Glo SAH luminescence; measured here: NNMT inhibition; at 40 µM; stronger effect = lower value
# Nicotinamide N-methyltransferase (Homo sapiens), sequence (P40261 whole entry, looked up): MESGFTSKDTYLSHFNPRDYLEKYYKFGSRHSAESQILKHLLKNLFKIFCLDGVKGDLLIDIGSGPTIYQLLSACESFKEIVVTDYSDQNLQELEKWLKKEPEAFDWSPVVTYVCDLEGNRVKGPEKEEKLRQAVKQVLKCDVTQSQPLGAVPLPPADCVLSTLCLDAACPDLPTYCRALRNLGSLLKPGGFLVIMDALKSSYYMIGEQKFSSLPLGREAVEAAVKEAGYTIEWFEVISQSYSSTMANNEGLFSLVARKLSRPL
# From the text: as §1, §2, §3, §4, §5, §6, §7, §8, §9, §10, §11, §12, §13, §14, §15, §16, §17, §18, §19, §20, §21, §22, §23
# 8. […]
# [6] = target: Phenylethanolamine N-methyltransferase (Homo sapiens) (UniProt P11086); conditions: purified enzyme, MTase-Glo SAH luminescence; measured here: PNMT inhibition; at 40 µM; stronger effect = lower value
# Phenylethanolamine N-methyltransferase (Homo sapiens), sequence (P11086 whole entry, looked up): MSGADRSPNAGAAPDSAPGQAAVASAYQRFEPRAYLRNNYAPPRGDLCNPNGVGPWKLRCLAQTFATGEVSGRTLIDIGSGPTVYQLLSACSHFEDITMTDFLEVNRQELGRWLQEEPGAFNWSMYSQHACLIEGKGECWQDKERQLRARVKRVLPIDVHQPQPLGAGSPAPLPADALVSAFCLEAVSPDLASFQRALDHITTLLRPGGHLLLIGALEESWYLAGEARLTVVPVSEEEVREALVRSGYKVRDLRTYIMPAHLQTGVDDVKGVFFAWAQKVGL
# From the text: as §1, §2, §3, §4, §5, §6, §7, §8, §9, §10, §11, §12, §13, §14, §15, §16, §17, §18, §19, §20, §21, §22, §23
# 8. […]
# On the % scale 0 is the no-effect control and ±100 the full control effect.
SMILES,"activity change, negative = inhibition [1]","activity change, negative = inhibition [2]","activity change, negative = inhibition [3]","activity change, negative = inhibition [4]","activity change, negative = inhibition [5]","activity change, negative = inhibition [6]"
COCCn1c2c(c(=O)n1-c1ccccc1)CCN(Cc1cccc(C#N)c1)C2,-2.46% (inactive),-6.45%,-6.81%,-9.66%,-7.68%,-4.57%
Nc1ccc2c3c(cccc13)C(=O)NC2=O,-69.4% (active),-41.1%,-13%,-8.7%,-18.3%,-8.01%
CC1CCN(S(=O)(=O)c2ccc3c(ccn3CCC(=O)N3CCN(c4ccccn4)CC3)c2)CC1,-2.75% (inactive),-6.24%,-4.09%,-2.6%,-7.95%,-2.86%
CCCN1C(=O)c2c(C(=O)NCCc3ccco3)ncn2CC1(C)C(=O)NCc1ccc(C)cc1 (stereo not drawn),7.22% (inactive),0.693%,0.268%,5.09%,4.66%,9%
CCn1cc(S(=O)(=O)N2CCC(C3CCN(C(=O)NC)CC3)C2)cn1 (stereo not drawn),-3.73% (inactive),-4.19%,-5.14%,-1.51%,-10.1%,9.89%
O=C1NC(=NC2CCCC2)C2(CCCN([S+](=O)([O-])c3ccccc3)C2)N1c1cccnc1 (stereo not drawn),-0.276% (inactive),-3.99%,-4.94%,-1.01%,-11%,-21.7%
C[C@]12CCC[C@](C)(C(=O)O)C1[C@@H](O)[C@@H](O)C13CC(CCC12)C(CO)(O[C@@H]1O[C@H](CO)[C@@H](O)[C@H](O)[C@H]1O)C3 (stereo partly drawn),-23% (inactive),0%,1.76%,7.4%,-7.28%,3.45%
Cc1cc(Nc2cc(CN3CCOCC3)c3nc(C)c(Cc4ccc(Cl)cc4F)n3n2)n[nH]1,-59.4% (active) and -59.9% (active),-74.4% and -69.1%,-49%,-62.1% and -80.8%,-98.7% and -69.4%,-114% and -64.4%
CC(=O)c1cnc2ccc(-c3cc(Cl)c(O)c(Cl)c3)nc2c1NC1CCC(CN(C)C)CC1 (stereo not drawn),2.27% (active),-9.49%,1.31%,-75.4%,-14.2%,0.349%
Cc1cnc(-c2ccncc2)n1CCN,-5.2% (inactive),-4.08%,-7.5%,-1.23%,-6.93%,-8.39%
CCN(CC)CCCC(C)Nc1ccnc2cc(Cl)ccc12 (stereo not drawn),5.5% (active) and -5.08% (active),-0.101% and -1.02%,6.48% and -3.06%,-64.7% and -54.2%,-4.26% and -11.8%,6.95% and -8.55%
CNC(=O)c1ccccc1Nc1nc(Nc2ccc(N3CCOCC3)cc2OC)ncc1Cl,1.38% (inactive),-17.4%,6.33%,-0.939%,-26.5%,-6.85%
COc1ccc(NC(=O)c2ccc(-c3ccc(C(N)=O)cc3C)cc2)cc1N1CCN(C)CC1,0.282% (inactive),-7.07%,2.94%,-26%,-29.8%,-2.08%
O=C1N2CCCC2CN1C1CCN(Cc2ccsc2)CC1 (stereo not drawn),3.52% (inactive),-1.71%,0.192%,0.939%,-3.94%,6.61%
O=C(c1coc(CN2CCN(C/C=C/c3ccccc3)CC2)n1)N1CCC[C@H]1CO,1.4% (inactive),-0.744%,2.52%,0.892%,-2.33%,15.6%
Cc1ccc(NC(=O)Cn2nc3n(C(C)C)c(=O)c4ccc(C(=O)NC(C)C)cc4n3c2=O)c(Cl)c1,7.09% (inactive),7.08%,2.19%,7.8%,1.15%,7.43%
CCN(CC)CCCCNc1ncc2cc(-c3c(Cl)cccc3Cl)c(NC(=O)NC(C)(C)C)nc2n1,-1.2% (active),-7.18%,10.6%,-54.9%,-20.4%,0.23%
Cc1noc(C)c1S(=O)(=O)NCCC1CN(c2cnn(C)c(=O)c2)CCO1 (stereo not drawn),4.53% (inactive),-1.17%,-2.35%,0.773%,-1.18%,5.68%
COc1cccc(C(=O)N(CC(C)C)CC2CN(C(=O)Nc3ccccc3)CCO2)c1 (stereo not drawn),-3.51% (inactive),-5.73%,-3.93%,-3.02%,-7.14%,0.149%
CCC(C)(C)NC(=O)c1cccc2c1CCN2C(=O)Nc1ccc(C)cc1,-3.57% (inactive),-1.49%,-2.95%,1.94%,-7.5%,-2.44%
CCCCOc1ccc(CNC(=O)c2cc3n(n2)CC(C)(C(=O)NCc2ccccc2)N(C)C3=O)cc1 (stereo not drawn),6.54% (inactive),8.47%,0.793%,9.19%,11.5%,7.21%
CCOc1ccc(CN2C(=O)c3cc(C(C)(C)C)nn3CC2(C)C(=O)NC2CCCCCC2)cc1 (stereo not drawn),-0.389% (inactive),-3.62%,4.61%,-1.08%,-2.24%,-3.09%
O=C(NCC1CCCCC1)c1cc(-c2cc(Cl)cc(Cl)c2)c2nncn2n1,-5.12% (inactive),-8.77%,-5.46%,-7.54%,-13.3%,-2.36%

# From PubChem BioAssay AID1745853 (National Center for Advancing Translational Sciences (NCATS), 2022)
